# From PubChem
# NALP1 yeast inh: NALP1 inflammasome inhibitors in reconstituted yeast, colorimetric, S. cerevisiae, triplicate retest | AID 2071, 2009 | inhibition, % at 10 µM | hit rate 0.61% among 280,000 | S. cerevisiae NALP1/ASC/caspase-1 growth, X-gal OD620, 72 h; in the data active means inhibition mostly above about 24%, no sharp cut-off; inactive means mostly below about 32%
# tim10-1 inh: growth inhibitors of tim10-1 mutant yeast, primary screen, luminescence, uHTS; S. cerevisiae tim10-1 ts strain growth, BacTiter-Glo, 24 h; inhibition, % at 20 µM; hit rate 2.2% among 330,000; AID 463190, 2010;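 active means inhibition of at least 40%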;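 further: mutant grown at 25 °C; 0% = DMSO wells with yeast and 100% = wells holding no yeast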
# tim23-1 inh: growth inhibitors of tim23-1 mutant yeast, primary screen, luminescence, uHTS; S. cerevisiae tim23-1 growth, BacTiter-Glo luminescence, 24 h; hit rate 1.3% among 330,000; AID 463212, 2010; inhibition, % at 20 µM;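 active means growth inhibition of the mutant yeast at or above 50%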;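 further: temperature-sensitive mutant grown at 25 °C; plate controls were DMSO-treated mutant yeast for no effect and medium wells lacking yeast for full effect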
# NLRP3 yeast inh: NALP3 inflammasome inhibitors in reconstituted yeast, primary screen, luminescence, uHTS; Yeast reconstituted NLRP3/ASC/caspase-1, beta-gal luminescence, 24 h; AID 2825, 2010; inhibition, % at 10 µM; hit rate 0.39% among 330,000;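 active means inhibition of 50% or more; inactive means inhibition below 50%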;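 further: plate controls were induced DMSO wells for no effect and uninduced yeast grown without galactose for full effect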
# TIM10 inh: growth inhibitors of isogenic TIM10 control yeast, primary screen, counter-screen for tim10-1 yeast inhibitor project, luminescence, uHTS. S. cerevisiae TIM10 strain growth, BacTiter-Glo luminescence, 24 h. inhibition, % at 10 µM. hit rate 1.4% among 330,000. AID 463195, 2010;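 active means inhibition of 40% or more at the single tested concentration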;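 further: wild-type TIM10 isogenic control strain grown at permissive 25 °C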
# tim10-1 conf: growth inhibitors of tim10-1 mutant yeast, confirmation, single concentration, luminescence, S. cerevisiae; shares compounds with tim10-1 inh; S. cerevisiae tim10-1 ts strain growth, BacTiter-Glo, 24 h; inhibition, % at 20 µM; hit rate 56% among 7,400; AID 463213, 2010;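 active means inhibition of yeast growth at or above a set limit in either of two repeat tests at 20 µM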;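 further: tim10-1 mutant grown at permissive 25 °C to find synthetic lethal compounds; 0% = DMSO yeast wells and 100% = medium wells without yeast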
# Numbers without * were called inactive; nt = not tested or not shown. Compounds with a hit are over-represented: about 4% of the library has one in this group of screens.
SMILES,NALP1 yeast inh,tim10-1 inh,tim23-1 inh,NLRP3 yeast inh,TIM10 inh,tim10-1 conf
Cc1ccc(-c2cc(=O)[nH][nH]2)c(C)c1,2,44*,25,-17,30,24
CC(O)[C@H]1CNC(=O)C(=O)N1CCC12CC3CC(CC(C3)C1)C2 (stereo not given in full),nt,2,1,5,7,nt
COc1ccc(S(=O)(=O)N2CCOCC2)cc1NC(=O)CN1C(=O)NC2(CCCC2)C1=O,nt,21,-1,18,-2,nt
COc1ccccc1C(=O)N1CCN(c2nc3cc(C)c(C)cc3cc2C#N)CC1,9,43*,34,6,29,24
CC1CCCCC1NC(=O)NC(=O)CCl (stereo not given),4,46*,41,-33,15,31
O=C1CCN(Cc2ccccc2)S(=O)(=O)c2c(F)cc(F)cc21,nt,6,18,14,4,nt
CC1=Nc2cc(C(=O)NCC3CCCO3)ccc2Sc2ccc(C)cc21 (stereo not given),6,12,12,2,-8,nt
CCS(=O)(=O)N1CCN(C(=O)c2cccc3ccccc23)CC1,8,1,-1,28,1,nt
Cc1ccc2c(C)nc(N/C(N)=N/S(=O)(=O)c3ccc([N+](=O)[O-])cc3)nc2c1,32,42*,30,41,25,26
Cc1c(Br)c([N+](=O)[O-])nn1CC(=O)N1CCc2ccccc21,15,1,-5,16,-6,nt
COc1ccccc1N1CCN(C(=O)C2CCN(C(=O)c3ccc(C(C)(C)C)cc3)CC2)CC1,18,14,21,-1,16,nt
Cc1ccc(NC(=O)NCC2CC2(Cl)Cl)cc1 (stereo not given),19,-16,4,23,-23,nt
Cc1ccc(S(=O)(=O)N[C@@H](CC(C)C)C(=O)N2CCC(C(=O)N[C@H](C(=O)O)C(C)C)CC2)cc1,11,-1,-1,2,8,nt
N/C(=N\OC(=O)c1ccc([N+](=O)[O-])cc1)c1cccnc1,29,40*,36,5,23,37*
CN1CCN(CC(=O)c2cc(C(C)(C)C)c(O)c(C(C)(C)C)c2)CC1,-12,44*,24,-15,24,26
Clc1cccc(C2Nc3cccc4cccc(c34)N2)c1Cl,20,42*,48,26,26,58*
C[C@@H]1O[C@@H](OCCC(=O)O)[C@H](O)C[C@H]1O,nt,-15,6,8,-4,nt
O=S(=O)(NCCSc1ccccc1)c1ccc2c(c1)OCCO2,34,41*,36,11,5,24
C#CCOCCOCCOCCNc1nc(N2CCN(C(=O)CCCCCCCCCCNC(=O)[C@H](CCCCN)n3cc(C[C@@H](C)CC)nn3)CC2)nc(N2CCN(C(=O)CCCCCCCCCCNC(=O)[C@H](CCCN=C(N)N)n3cc(C[C@@H](C)CC)nn3)CC2)n1,nt,29,47,11,-6,nt
COc1ccc(C(C)=O)c(Oc2nc(CN3CCOCC3)nc3scc(-c4cccs4)c23)c1,9,40*,20,8,10,14
Cc1ccc(S(N)(=O)=O)cc1NC(=O)c1ccc2c3c(cccc13)CC2,-6,-5,1,19,-4,nt
Cc1cc(C(C)(C)C)ccc1OCCCCN1CCCC1,44,-6,-4,24,20,nt
Cc1ccc2nc(SCC(=O)Nc3cc(C(C)(C)C)nn3-c3ccccc3)[nH]c2c1,24,44*,21,-8,24,25
COc1cccc(NC(=S)Nc2cccc3ccccc23)c1,16,55*,33,23,38,23
Cc1cc(N(CCO)CCO)ccc1N=Nc1cc(F)ccc1F,8,41*,45,28,16,38*
SMILES,NALP1 yeast inh,tim10-1 inh,tim23-1 inh,NLRP3 yeast inh,TIM10 inh,tim10-1 conf
Cc1cc(C)c(OCC(O)CN2CCN(c3ccccn3)CC2)c(C)c1 (stereo not given),-8,12,23,17,7,nt
CSc1cccc(NC(=O)C2CCCN(c3ncnc4c3nc3n4CCCCC3)C2)c1 (stereo not given),17,48*,38,16,9,4
Cc1nn(-c2ccccc2)c(Cl)c1C1C(C#N)=C(N)Oc2c1c(C)nn2-c1ccccc1 (stereo not given),9,47*,34,7,-2,19
O=C(CSc1nc2ccccc2[nH]1)NCCCn1ccnc1,26,3,11,1,-13,nt
COC(=O)/C(C#N)=C/c1c[nH]c2ccccc12,-1,-14,18,43,-5,nt
COc1ccc(N2CCN(c3cc(C)nc4ccc(OC)cc34)CC2)cc1,32,43*,25,22,13,8
CC(C)c1ccc(OC(=O)c2ccc3c(=O)n4c(nc3c2)CCC4)cc1,nt,17,-1,7,6,nt
CCOC(=O)CSc1nnc2c(n1)C1(C)CCC2C1(C)C (stereo not given),20,23,18,-3,2,nt
COCCn1c(=O)[nH]c(=O)c2c1nc(-c1ccc(-c3ccc(Cl)cc3[N+](=O)[O-])o1)n2Cc1ccccc1,25,12,12,19,29,nt
COc1ccc(NC(=O)N(CCC(C)C)C(C)c2ccccn2)c(OC)c1 (stereo not given),5,41*,48,13,-16,20
CCc1cccc2c1NC(=O)C2(O)N1CCCC(C)C1 (stereo not given),8,21,24,9,6,nt
CCN(CC)CCCCN1c2ccccc2Sc2ccccc21,27,41*,14,25,12,27
O=C(NC1CCCC1)c1ccc(Cl)s1,19,-16,6,10,-11,nt
CC1(c2ccccc2Cl)NC(=O)N(CC(=O)Nc2ccc(N3CCCCC3)cc2)C1=O (stereo not given),nt,15,-3,10,-7,nt
CC(NC(=O)Cc1cccs1)C(c1cccs1)N1CCN(c2ccccc2F)CC1 (stereo not given),3,46*,32,-1,31,37*
CCCCCC1CCC(c2n[nH]c(=S)n2C)CC1 (stereo not given),13,25,23,45,-7,nt
COC(=O)C1=CN(C(C)c2ccccc2)C=C(C(=O)OC)C1c1cc(OC)c(OC)c(OC)c1 (stereo not given),7,43*,44,10,17,21
O=S(=O)(c1ccc2c(c1)OCCO2)N1C[C@@H]2C[C@H]1CN2S(=O)(=O)c1c(F)cccc1F,nt,14,21,2,-2,nt
Cc1cc(C(=O)COC(=O)CC2Sc3ccccc3NC2=O)c(C)n1-c1ccc(Br)cc1 (stereo not given),27,28,23,-1,23,nt
O=C(NCc1cccc(C(F)(F)F)c1)C1CC(c2ccc(C(F)(F)F)cc2)=NO1 (stereo not given),nt,4,20,9,1,nt
COc1ccc(-c2cc(-c3ccccc3)c(C#N)c(S(C)=O)n2)cc1 (stereo not given),16,45*,34,2,24,30*
COc1ccc(CN(C)S(=O)(=O)c2ccc3c(c2)OCCO3)cc1,4,47*,36,33,17,20
CC1=NN(C(N)=S)C(=O)C1N=Nc1ccc(C)cc1C (stereo not given),-2,4,-8,34,9,nt
